# Unmarked numbers belong to inactive results. Inconclusive results are not listed. A call without a number means that no potency is given here. More than one record can exist for a structure, and the calls need not agree. Calls of active or inactive are those of the source. Unless noted, the call rests on the fitted dose curve; in most records, active means well fitted curve in the direction sought with a large enough effect; inconclusive means small, poorly fitted or top-dose-only effect, or another doubt; inactive means no such curve, though single readings can be large; an effect the other way counts as inactive or inconclusive.
# Key:
# [1] = biological target: Ubiquitin carboxyl-terminal hydrolase 1 (Homo sapiens) (UniProt O94782); assay: Inhibitors of USP1/UAF1: Pilot qHTS (AID 504865); further: nearly all actives have a fitted effect of over 35% in size; further: potency means the concentration at half of the fitted maximal effect
# How it was run: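 Kinetic fluorescence assay: 1nM USP1/UAF1, 15 min compound preincubation, then 150nM Ub-Rho; 480/540 nm.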
# [2] = biological target: Luciferin 4-monooxygenase (Photinus pyralis) (UniProt P08659); assay: Biochemical firefly luciferase enzyme assay for NPC (AID 624030);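 further: purified P. pyralis luciferase at 10 nM with luciferin and ATP substrate; nearly all actives have a fitted effect of over 70% in size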
# How it was run: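 Direct inhibition of firefly luciferase enzyme (10 nM final, 50 mM Tris Acetate) assessed by luminescence within 5 minutes. Percent activity scaled between DMSO and PTC124 positive control, with concentration-effect curves classified by fit quality and response.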
# [3] = S16 Schwann cell viability assay (CellTiter-Glo assay) (AID 624031);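 further: cellular ATP luminescence as a viability measure; nearly all actives have a fitted effect of over 70% in size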
# How it was run: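 CellTiter-Glo ATP luminescence counter-screen in untransfected S16 rat Schwann cells, 24h compound exposure at 37 degree Celsius after overnight seeding (500-750 cells/well); response scaled between cell-free wells and DMSO (0% activity), curves classed by r2 and magnitude.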
# [4] = S16 Schwann cell PMP22 intronic element firefly luciferase assay (AID 624032); further: nearly all actives have a fitted effect of over 30% in size; further: potency means the concentration at half of the fitted maximal effect
# How it was run: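 Luciferase reporter of PMP22 intronic-element expression in stably transfected S16 rat Schwann cells, read by ONE-Glo luminescence after 24 h compound exposure at 37 C. Activity scaled between DMSO (0%) and positive-control PTC124; concentration-effect curves quality-classified.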
# [5] = S16 Schwann cell PMP22 intronic element beta-lactamase assay (AID 624044; calls by dose curve; further: nearly all actives have a fitted effect of over 15% in size); conditions: S16 rat Schwann cells, PMP22 element beta-lactamase FRET, 24 h
# How it was run: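 Rat S16 Schwann cells with beta-Lac driven by a PMP22 intronic element, compound-treated 24 h at 37 °C. LiveBLAzer FRET B/G read: 460 nm normalized to potassium clavulanate vs DMSO; 535 nm FRET as viability; concentration-effect curves classified.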
# W2 = assay: qHTS profiling for inhibitors of Plasmodium falciparum proliferation (AID 504749); further: nearly all actives have a fitted effect of over 60% in size; further: potency means the concentration at half of the fitted maximal effect; conditions: P. falciparum in erythrocytes, SYBR Green DNA, 72 h; series mostly up to 28.7 µM
# How it was run: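 Three-day growth assay of blood-stage parasites in erythrocytes (0.3% parasitemia, 2.5% hematocrit) at 37 C, 5% CO2, quantified by SYBR Green DNA staining after overnight detergent lysis.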
# [6] = qHTS for Inhibitors of Plasmodium falciparum (DD2) proliferation (AID 504314);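 further: parasite DNA measured by SYBR Green fluorescence after red cell lysis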
# How it was run: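 Quantitative HTS growth inhibition: SYBR Green I binding to parasite DNA after 72 h drug exposure of infected erythrocytes (0.3% parasitemia, 2.5% hematocrit). Signals normalized per plate to inhibitor and vehicle wells.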
# [7] = biological target: Mitogen-activated protein kinase 10 (Mus musculus) (UniProt Q61831); assay: JNK3 AlphaScreen Assay (AID 530; active means well fitted curve in either direction with a large enough effect, not every such curve was filed as active;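 further: kinase came from lysate of stimulated human HepG2 cells; signal reports phosphorylation of biotinylated GST-cJun 1-79 at Ser73 with 10 µM ATP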)
# How it was run: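 Room-temperature AlphaScreen kinase assay; pre-activated HepG2 lysate as JNK3 source, biotin-GST-cJun(1-79) substrate, 10 uM ATP, compound 15 min preincubation.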
# [8] = biological target: DNA dC->dU-editing enzyme APOBEC-3G (Homo sapiens) (UniProt Q9HC16); assay: qHTS for inhibitors of Vif-A3G interactions: Validation (AID 588379)
# How it was run: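 HeLa cells stably expressing Vif and A3G-eYFP, 700 cells/well, incubated overnight at 37 deg C, then exposed to compound overnight at 37 deg C. Inhibition of Vif-mediated degradation read as increased yellow fluorescence (Ex 488/Em 500-530) by laser-scanning cytometry.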
# [9] = ratio activity, negative = inhibition: at 38.3 µM (top of the series)
# Ubiquitin carboxyl-terminal hydrolase 1 (Homo sapiens), sequence (O94782 whole entry, looked up): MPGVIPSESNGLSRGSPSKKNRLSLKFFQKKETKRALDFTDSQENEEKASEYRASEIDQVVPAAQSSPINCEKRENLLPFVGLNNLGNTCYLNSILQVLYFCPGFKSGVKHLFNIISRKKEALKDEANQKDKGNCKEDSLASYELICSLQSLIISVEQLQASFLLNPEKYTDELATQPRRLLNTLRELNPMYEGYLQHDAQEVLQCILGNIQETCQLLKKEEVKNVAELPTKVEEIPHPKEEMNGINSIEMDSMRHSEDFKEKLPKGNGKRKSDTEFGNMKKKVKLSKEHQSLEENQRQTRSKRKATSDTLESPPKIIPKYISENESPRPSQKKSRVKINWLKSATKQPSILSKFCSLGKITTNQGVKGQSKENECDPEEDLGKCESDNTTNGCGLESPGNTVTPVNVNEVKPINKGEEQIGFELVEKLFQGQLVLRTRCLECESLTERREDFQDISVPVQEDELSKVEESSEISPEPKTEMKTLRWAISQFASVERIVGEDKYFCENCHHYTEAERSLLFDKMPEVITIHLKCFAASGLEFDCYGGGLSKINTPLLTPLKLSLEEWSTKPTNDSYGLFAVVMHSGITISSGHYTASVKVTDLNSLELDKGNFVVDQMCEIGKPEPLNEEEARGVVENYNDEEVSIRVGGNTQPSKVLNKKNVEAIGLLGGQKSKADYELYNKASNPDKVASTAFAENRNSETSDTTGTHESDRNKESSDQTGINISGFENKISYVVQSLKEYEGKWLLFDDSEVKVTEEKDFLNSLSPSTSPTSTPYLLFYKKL
# Luciferin 4-monooxygenase (Photinus pyralis), sequence (P08659 whole entry, looked up): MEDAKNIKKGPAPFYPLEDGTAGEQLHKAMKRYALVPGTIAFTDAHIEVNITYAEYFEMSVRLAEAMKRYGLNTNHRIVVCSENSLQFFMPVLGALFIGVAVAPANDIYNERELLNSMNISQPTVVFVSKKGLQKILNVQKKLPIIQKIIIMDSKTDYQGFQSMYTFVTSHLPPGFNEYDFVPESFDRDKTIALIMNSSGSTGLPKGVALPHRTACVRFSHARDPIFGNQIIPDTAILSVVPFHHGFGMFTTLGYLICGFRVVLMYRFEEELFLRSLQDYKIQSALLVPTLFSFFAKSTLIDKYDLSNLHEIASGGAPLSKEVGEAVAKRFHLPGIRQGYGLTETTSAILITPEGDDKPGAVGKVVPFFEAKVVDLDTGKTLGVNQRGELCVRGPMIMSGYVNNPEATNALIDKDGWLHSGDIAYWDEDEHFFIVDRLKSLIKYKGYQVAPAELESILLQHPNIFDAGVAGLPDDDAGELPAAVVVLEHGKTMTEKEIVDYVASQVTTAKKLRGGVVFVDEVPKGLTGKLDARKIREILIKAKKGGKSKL
# DNA dC->dU-editing enzyme APOBEC-3G (Homo sapiens), sequence (Q9HC16 whole entry, looked up): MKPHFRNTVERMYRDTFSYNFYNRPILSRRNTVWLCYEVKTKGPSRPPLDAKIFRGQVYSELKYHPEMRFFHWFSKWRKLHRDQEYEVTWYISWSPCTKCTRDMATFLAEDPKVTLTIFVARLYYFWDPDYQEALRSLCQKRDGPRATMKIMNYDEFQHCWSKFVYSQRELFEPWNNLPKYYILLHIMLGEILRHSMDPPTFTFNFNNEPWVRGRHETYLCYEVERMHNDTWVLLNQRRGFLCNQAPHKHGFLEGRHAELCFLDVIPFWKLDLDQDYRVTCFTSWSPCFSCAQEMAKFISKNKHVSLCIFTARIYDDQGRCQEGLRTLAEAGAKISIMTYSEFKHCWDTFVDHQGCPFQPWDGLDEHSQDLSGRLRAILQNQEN
structure (smiles),measurement,setting,value
CCOC(=O)C(CCc1ccccc1)NC(C)C(=O)N1Cc2cc(OC)c(OC)cc2CC1C(=O)O (centres undefined),Potency,[1],inactive
same,Potency,[2],inactive
same,Potency,[3],inactive
same,Potency,[4],inactive
same,Potency,[5]; [9],inactive
same,Potency,W2,5.36 µM (active)
CNC1=CN(O)C(c2ccccc2)=c2cc(Cl)ccc2=N1,Potency,[2],inactive
same,Potency,[3],inactive
same,Potency,[5]; [9],inactive
same,Potency,W2,1.2 µM (active)
C[C@]12CCC(=O)C=C1[C@@H]1C[C@H]1[C@H]1[C@@H]3[C@@H]4C[C@H]4[C@@]4(CCC(=O)O4)[C@@]3(C)CC[C@@H]12,Potency,[1],inactive
same,Potency,[2],inactive
CC(C)CCCC(C)C1CC(=O)C2=C3CCC4CC(O)CCC4(C)C3CCC21C (centres undefined),Potency,[2],inactive
same,Potency,[5]; [9],inactive
same,Potency,W2,7.57 µM (active)
CC1(C)SC2[C@@H](N=CN3CCCCCC3)C(=O)N2[C@H]1C(=O)O (some centres undefined),Potency,[2],inactive
same,Potency,[3],inactive
same,Potency,[4],inactive
CCN(CC)C(=O)[C@@]1(c2ccccc2)C[C@@H]1CN,Potency,[1],inactive
same,Potency,[2],inactive
same,Potency,[3],inactive
same,Potency,[4],inactive
same,Potency,[5]; [9],inactive
CC1CCC(O)C/C1=C\C=C1/CCCC2(C)C1CCC2C(C)/C=C/C(C)C(C)C (centres undefined),Potency,[2],inactive
same,Potency,[4],inactive
OC[C@@H](O)C(O[C@@H]1O[C@@H](CO)[C@H](O)[C@H](O)[C@H]1O)[C@H](O)[C@@H](O)CO (some centres undefined),Potency,[1],inactive
same,Potency,[2],inactive
same,Potency,[3],inactive
same,Potency,[4],inactive
same,Potency,[5]; [9],inactive
same,Potency,W2,inactive
CC(=O)O[C@]1(C(C)=O)CCC2C3CCC4=CC(=O)CCC4(C)C3(F)C(O)CC21C (some centres undefined),Potency,[1],inactive
same,Potency,[2],inactive
same,Potency,[4],inactive
same,Potency,[5]; [9],inactive
C=C1/C(=C\C=C2/CCC[C@]3(C)[C@@H]([C@H](C)/C=C/[C@@H](O)C4CC4)CC[C@@H]23)C[C@@H](O)C[C@@H]1O,Potency,[2],inactive
same,Potency,[3],inactive
same,Potency,[4],10.2 µM (active)
same,Potency,[5]; [9],inactive
COc1cc(/C=C2\CCC/C(=C\c3ccc(O)c(OC)c3)C2=O)ccc1O,Potency,[3],inactive
same,Potency,W2,9.53 µM (active)
C=C1C(n2cnc3c(=O)[nH]c(N)nc32)C[C@H](O)[C@H]1CO (some centres undefined),Potency,[1],inactive
same,Potency,[2],inactive
same,Potency,[4],inactive
same,Potency,[5]; [9],inactive
CCC(C)C(N)C(=O)O (centres undefined),Potency,[1],inactive
same,Potency,[3],inactive
same,Potency,[4],inactive
C/C=C1/NN(CCCN2CCN(c3cccc(Cl)c3)CC2)C(=O)N1CCOc1ccccc1,Potency,[2],inactive
same,Potency,[3],inactive
same,Potency,[5]; [9],inactive
same,Potency,W2,5.36 µM (active)
C=C(CC[C@@H](C)[C@H]1CCC2[C@]1(C)CC[C@]13C[C@@]14CCC(OC(=O)/C=C/c1ccc(O)c(OC)c1)C(C)(C)[C@@H]4CC[C@@]23C)C(C)C (some centres undefined),Potency,[2],inactive
same,Potency,[3],inactive
same,Potency,[4],inactive
same,Potency,W2,inactive
CC(C)(C)NC[C@H](O)CSc1nc(-c2ccc(C(N)=O)s2)cs1,Potency,[1],inactive
same,Potency,[2],inactive
same,Potency,[3],inactive
same,Potency,[4],inactive
same,Potency,[5]; [9],inactive
same,Potency,W2,inactive
OCC(O)C(O)C(O)C(O)CO (centres undefined),Potency,[1],inactive
same,Potency,[2],inactive
same,Potency,[3],inactive
same,Potency,[4],inactive
same,"ratio activity, negative = inhibition",[5]; at 38.3 µM (top of the series),-3.36%
same,"ratio activity, negative = inhibition",[5]; [9],1.06% (active)
same,Potency,W2,inactive
COC(=O)C1C2CC3c4[nH]c5cc(OC)ccc5c4CCN3CC2CC(OC)C1OC (centres undefined),Potency,[1],inactive
same,Potency,[2],inactive
same,Potency,[4],inactive
same,Potency,[5]; [9],inactive
CC1CN(c2c(F)c(N)c3c(=O)c(C(=O)O)cn(C4CC4)c3c2F)CC(C)N1 (centres undefined),Potency,[2],inactive
same,Potency,[3],inactive
same,Potency,[4],inactive
same,Potency,W2,inactive
C[C@]12CC[C@@H]3c4ccc(O)cc4CC[C@H]3[C@@H]1CCC2OC(=O)CCC1CCCC1 (some centres undefined),Potency,[2],inactive
CC1OC(OC2C(O)CC(OC3C(O)CC(OC4CCC5(C)C(CCC6C5CCC5(C)C(C7=CC(=O)OC7)CCC65O)C4)OC3C)OC2C)CC(O)C1O (centres undefined),Potency,[1],inactive
same,Potency,[2],inactive
same,Potency,[3],inactive
same,Potency,[5]; [9],inactive
Nc1nc2[nH]cc(CCc3ccc(C(=O)NC(CCC(=O)O)C(=O)O)cc3)c2c(=O)[nH]1 (centres undefined),Potency,[2],inactive
same,Potency,[3],inactive
same,Potency,[4],inactive
same,Potency,W2,0.0757 µM (active)
CC(=O)CC(c1ccccc1)C1C(=O)Oc2ccccc2C1=O (centres undefined),Potency,[1],inactive
same,Potency,[2],inactive
same,Potency,[3],inactive
same,Potency,[4],inactive
same,Potency,W2,inactive
N#C/C(=C1/SCC(c2ccccc2Cl)S1)n1ccnc1 (centres undefined),Potency,[1],inactive
same,Potency,[2],inactive
same,Potency,[4],11.4 µM (active)
same,Potency,[5]; [9],inactive
same,Potency,W2,inactive
C/C(=C(/CCOC(=O)C(C)C)SS/C(CCOC(=O)C(C)C)=C(\C)N(C=O)Cc1cnc(C)nc1N)N(C=O)Cc1cnc(C)nc1N,Potency,[1],inactive
same,Potency,[5]; [9],inactive
same,Potency,W2,inactive
C#C[C@]1(O)CC[C@H]2[C@H]3[C@H](CC[C@@]21C)C1=C(CC(=O)CC1)C[C@@H]3C,Potency,[2],inactive
Cc1cc(O)c2c(c1)OC1(C)CCC3C(C)(C)CCCC34COC2C14 (centres undefined),Potency,[4],28.7 µM (active)
same,Potency,W2,8.49 µM (active)
CC[C@H]1OC(=O)[C@H](C)C(=O)[C@H](C)[C@@H](OC2O[C@H](C)C[C@H](N(C)C)[C@@H]2O)[C@@](C)(OC)C[C@@H](C)C(=O)[C@@H](C)C2N(CCCCn3cnc(-c4cccnc4)c3)C(=O)O[C@@]21C (some centres undefined),Potency,[3],inactive
CC#CCN1c2ccccc2[C@]23C[C@@H](C(=O)OC)N(C(=O)C4CCC4)C2=NC(C(=O)OC)=C(C(=O)OC)[C@H]13,Potency,[6],inactive
CN(C)CC[C@@](O)(c1ccccc1)c1ccccc1Cl,Potency,[1],inactive
same,Potency,[2],inactive
same,Potency,[4],inactive
same,Potency,W2,1.2 µM (active)
O=C1Oc2ccccc2C(=O)C1C(CC(O)c1ccc(-c2ccc(Br)cc2)cc1)c1ccccc1 (centres undefined),Potency,[1],50.1 µM (active)
same,Potency,[3],inactive
same,Potency,[4],36.1 µM (active)
same,Potency,[5]; [9],inactive
CCOc1ccccc1O[C@@H](c1ccccc1)[C@@H]1CNCCO1,Potency,[7],inactive
same,Potency,[1],inactive
same,outcome,[8],inactive
same,Potency,[2],inactive
same,Potency,[3],inactive
same,Potency,[4],inactive
same,Potency,W2,2.69 µM (active)
CC1=C(C/C=C(\C)CCCC(C)CCCC(C)CCCC(C)C)C(=O)c2ccccc2C1=O (centres undefined),Potency,[2],inactive
same,Potency,[3],inactive
same,Potency,[5]; [9],inactive
same,Potency,W2,4.78 µM (active)
CCC1OC(=O)C[C@@H](O)[C@H](C)[C@@H](OC2OC(C)CC(N(C)C)C2O)[C@@H](CC=O)C[C@@H](C)C(=O)/C=C/[C@]2(C)OC2C1C (some centres undefined),Potency,[1],inactive
same,Potency,[2],inactive
same,Potency,[3],inactive
same,Potency,[5]; [9],inactive
same,Potency,W2,1.2 µM (active)
O=C(O)c1ccccc1-c1c2ccc(=O)cc-2oc2cc(O)ccc12,Potency,[2],inactive
same,Potency,[3],inactive
same,Potency,[4],inactive
NC(C(=O)O)C(O)c1ccc(O)c(O)c1 (centres undefined),Potency,[1],22.4 µM (active)
same,Potency,[4],inactive
same,Potency,[5]; [9],inactive

# Source: PubChem BioAssay (NCATS)
